# According to the supplement of paper PMC6555819:
# Columns and labels:
# Assay in all cases: PBM binding z-score (relative to random genomic background probes); higher = stronger binding; sequences stand for … in GC…GCGATTGACAGCGTAGAATGAAGG
# [1] = tested on: PPARg:RXRa DBDmut IVT, anti-RXR (DBD mutation: RXRa K156A/R161A, NR concentration 270 nM, RXRa partner concentration 90 nM)
# In short: (§1)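 Binding z-scores were set against random background probes. The data came from custom Agilent 4×180K protein-binding microarrays carrying double-stranded probes with 34-nt variable regions, incubated 1 h with ligand-free nuclear receptor dimers. Partner-specific antibodies detected binding, and scanned fluorescence was regression-normalized.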
# [2] = tested on: PPARg:RXRa IVT, anti-PPARg (NR concentration 270 nM, RXRa partner concentration 90 nM)
# In short: as §1
# [3] = tested on: PPARg DBDmut:RXRa IVT, anti-PPARg (DBD mutation: PPARg1 K132A/R137A, NR concentration 270 nM, RXRa partner concentration 90 nM)
# In short: as §1
# [4] = tested on: PPARg DBDmut IVT, anti-PPARg (DBD mutation: PPARg1 K132A/R137A, NR concentration 270 nM)
# In short: as §1
# [5] = tested on: PPARg homodimer (NR concentration 180 nM)
# In short: as §1
# [6] = tested on: PXR:RXRa (NR concentration 270 nM, RXRa partner concentration 90 nM)
# In short: as §1
# [7] = tested on: PXR homodimer (NR concentration 270 nM)
# In short: as §1
# [8] = tested on: RARa:RXR (NR concentration 270 nM, RXRa partner concentration 90 nM)
# In short: as §1
# [9] = tested on: RARa homodimer (NR concentration 270 nM)
# In short: as §1
# [10] = tested on: RARb:RXRa (NR concentration 270 nM, RXRa partner concentration 90 nM)
# In short: as §1
Sequence,PBM binding z-score [1],PBM binding z-score [2],PBM binding z-score [3],PBM binding z-score [4],PBM binding z-score [5],PBM binding z-score [6],PBM binding z-score [7],PBM binding z-score [8],PBM binding z-score [9],PBM binding z-score [10]
GCGACTGGGGCTAAGCAGGTTACCATAAGGTTGG,0.815,0.343,-0.64,-1.34,-0.237,-0.0501,-0.222,0.266,-0.85,0.544
CGTCCAAGGTCAGAGAGGTTAGTGAATGCCGAGT,2.24,2.47,-0.113,-0.422,2.06,3.93,4.8,3.47,0.223,4.7
TCTTTTAGATCAATAGAGGTTAAGAAAGTGCGCT,1.67,1.53,1.94,1.81,0.69,3.35,0.207,2.08,-0.186,1.23
CGAACTAGGTCAAGGATAGTGAATCTCCGCACGC,8.31,8.31,3.8,1.33,2.41,0.863,-0.425,1.96,0.921,3.73
GCTGCTAGGTCAGGTGGGTCAGCTAACGGGTACG,2.85,3.22,0.103,-0.61,1.05,1.28,-0.409,1.66,-0.0518,3.56
CCAGACAGGTGAGAAGATAACTCAGCCTCGATTA,0.896,0.216,-0.0942,-0.455,0.364,0.081,0.476,0.117,0.792,0.241
TCTCGGAGGACCCGAAGGTCAGAGCTTTCCAGAG,0.809,-0.16,-1.17,-1.31,0.165,1.42,-0.264,1.89,-0.281,2.35
TGTAGTTGGTCACGGAGGTCACACACGACGGGTA,0.726,3.95,0.96,0.805,2.4,4.14,0.948,4.35,0.915,3.87
CAGCCTAGGTCAGGGGCAGTATAGGAGGAACGTT,1.2,1.71,-0.201,-0.982,1.41,0.677,-0.048,1.33,0.0151,3.5
GAACCAAGGTGAATAGGTCGTTGATGAGTAGGCG,1.81,2.56,-0.234,-0.27,0.411,0.765,-0.0642,1.68,-0.0573,1.95
TCTAGTAGATCAAAGGTTAAGAAAGCCGAAGCCT,2.37,3.82,0.0215,0.532,1.09,1.86,-0.328,2.97,0.336,1.72
ACTGACAGGTGATGAAGGTAACTCAGGCTATCAT,0.252,0.675,0.404,-0.0306,-0.378,-0.393,-0.233,-0.039,0.284,0.224
CATACAGGGTCAGCTAGGCCAGGGTAGGGACGGC,0.462,2.48,0.368,0.335,1.37,2.18,-0.00796,3.16,0.91,4.02
ATCGAAAGGTAGACGAGGTGAGTATACACCGTTT,0.012,0.628,0.703,0.518,0.162,-0.0156,-0.144,0.31,0.224,0.438
TCTTGTAGATCAGCAGGTTAGGAAAGCTGGCCAA,1.65,0.124,-0.587,-0.926,0.0866,-0.035,-0.454,0.152,0.51,0.179
ATCTCTAGGTAACAAGTTCAGTGACAGAGAGGAC,3.59,3.2,1.48,1.17,1.56,1.61,1.61,1.11,1.47,1.81
TCTCGGAGGACACGACAGGTCAGAGCTCGACATC,0.919,0.745,0.0844,-0.496,0.53,1.27,-0.142,1.6,0.0819,2.62
CAAGACAGGTGAGAAGGTAACTCAGCCTCGATTA,0.761,1.21,-0.174,-0.268,0.64,0.215,0.678,0.355,0.384,0.867
ATATGTAGGTTAAGGGTCAGTCAGGTTGGTTCGC,7.48,7.77,4.77,2.22,3.78,4.14,2.03,4.53,2.65,3.51
CGAACTAGGTGAAGGACAGTGAATCTCCGCACGC,7.22,6.69,0.351,1.02,-0.373,-0.343,-0.341,-0.0643,-0.232,0.792
CGTCAAAGTTCCAGGTAACGTAACAGAAAGCAGC,0.434,0.748,-0.578,0.351,0.169,0.0635,-0.218,0.268,0.632,0.351
CCTACTGGGCCACGAGAGGTCATTGATTCAGTGA,6.03,5.58,-0.253,-0.977,3.46,5.52,2.52,5.15,1.39,3.27
TCTGGTAGGTCAGTTGGTCAGCTAACGAGCTGCC,3.49,4.52,-0.0249,-0.0633,1.33,0.675,-0.287,0.778,0.532,3.62
GCCAGCAGGCCATTTGGGTCACTCAATGACGGGC,0.295,1.48,-0.593,-1.66,-0.218,0.499,0.123,0.783,-1.21,1.49
